Bioassay records as filed in PubChem.
MCF10A rerep – A quantitative high throughput screen for small molecules that induce DNA re-replication in MCF 10a normal breast cells; MCF 10A DNA re-replication, Hoechst nuclear intensity, 48 h; Potency, µM (highest dose often 46.1 µM), most hits filed as activators; 350,000 tested, 2.9% active; AID 624296, 2012; further: nearly all actives have a fitted effect of over 50% in size
KB-V1 cytotox – qHTS assay for MDR1-selective chemotherapeutics: Primary screen using the drug-selected MDR subline cells KB-V1. KB-V1 MDR cells viability, CellTiter-Glo, 72 h. Potency, µM (titrated, usually from 46.1 µM), actives largely listed as cytotoxic. 400,000 tested, 3.4% active; further: nearly all actives have a fitted effect of over 60% in size
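Drug-selected KB-V1 cells, grown in DMEM lacking phenol red with 10% FBS, receive compound titrations; after three days at 37 degrees C, surviving cell ATP is quantified by CellTiter-Glo luminescence and responses normalized and curve-fitted.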
SW480 rerep – A quantitative high throughput screen for small molecules that induce DNA re-replication in SW480 colon adenocarcinoma cells | SW480 DNA re-replication, Hoechst DNA content imaging, 48 h | Potency, µM (highest dose often 46.1 µM), most hits filed as activators | 340,000 tested, 1.8% active | AID 624297, 2012; further: nearly all actives have a fitted effect of over 55% in size
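Image-based read-out: total Hoechst fluorescence of nuclei (405 nm excitation, 500-530 nm emission), with hits raising the fraction of high-intensity nuclei. SW480 colon cells incubated 48 hr with compounds at 37 C.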
PINK1 expr mod – A Quantitative High throughput Screen to Identify Chemical Modulators of PINK1 Expression. PINK1 immunofluorescence, high-content cytometry, 24 h. Potency, µM (doses to about 76.6 µM), most hits filed as activators. 410,000 tested, 0.2% active; active means well fitted activation curve with a large enough effect; inconclusive means small, poorly fitted or top-dose-only effect; cell line not stated here; further: nearly all actives have a fitted effect of over 65% in size
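Readout is PINK1 immunofluorescence, quantified alongside mitochondrial, cell and nuclear markers by laser-scanning microplate cytometry. Cells from a stable line were exposed to compound titrations (5 concentrations) for 24 hours, with CCCP controls.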
KB-3-1 cytotox – qHTS assay for MDR1-selective chemotherapeutics: Primary screen using the parental adenocarcinoma cell KB-3-1; KB-3-1 viability, CellTiter-Glo ATP luminescence, 72 h; Potency, µM (top dose mostly 46.1 µM), usual class: cytotoxic; 400,000 tested, 1.4% active; further: nearly all actives have a fitted effect of over 60% in size
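Parental KB-3-1 adenocarcinoma cells in phenol-red-free DMEM with 10% FBS were pin-treated with compounds at several concentrations, incubated 72 h at 37 °C, and viability read by CellTiter-Glo luminescence; concentration-effect curves were fitted after normalization.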
Each line names hits and unclear results; the compound was inactive in the other large screens. Rows were chosen to be rich in hits. Some 6.7% of all compounds tested hit in one or more screens of this group. Unless noted, the call rests on the fitted dose curve; in most records, active means well fitted curve in the direction sought with a large enough effect; inconclusive means small, poorly fitted or top-dose-only effect, or another doubt; inactive means no such curve, though single readings can be large; an effect the other way counts as inactive or inconclusive.

O=C(NC1CCCCC1)C1c2ccccc2OCC(=O)N1Cc1cccnc1 (configuration not stated)	none (no result: MCF10A rerep, SW480 rerep)
CCOc1cccc2cc(-c3nnc(NCc4ccco4)s3)c(=O)oc12	MCF10A rerep 21µM, SW480 rerep inconclusive
COc1cccc(C2C3=C(N=c4s/c(=C\c5cccc(O)c5)c(=O)n42)c2ccccc2CC3)c1OC (configuration not stated)	KB-V1 cytotox 16µM, SW480 rerep inconclusive, KB-3-1 cytotox inconclusive
O=C1C=C(Nc2ccccc2)C(=O)c2ccccc21	KB-V1 cytotox inconclusive, SW480 rerep inconclusive, KB-3-1 cytotox inconclusive
CC(C)(C=O)C1=CC(=O)c2ccccc2C1=O	MCF10A rerep 13µM, SW480 rerep 7.3µM
CCCCN(CCCC)c1nc2ccccc2nc1NS(=O)(=O)c1ccc(NC(C)=O)cc1	MCF10A rerep 11.6µM, SW480 rerep 20.6µM
CCOC(=O)CN1N=C(/C=C/c2ccc(C(C)C)cc2)CCC1=O	KB-V1 cytotox 2.31µM, KB-3-1 cytotox 7.31µM
C=CCN=c1scc(-c2ccc3c(c2)NC(=O)CO3)n1/N=C(\C)c1ccccn1	MCF10A rerep inconclusive, KB-V1 cytotox inconclusive, KB-3-1 cytotox 5.2µM
Cc1cccc(Nc2nnc(SCC(=O)Nc3ccccc3[N+](=O)[O-])s2)c1	KB-V1 cytotox 20.6µM
Cc1cccc(-c2c3c(=O)n(C)c(=O)n(C)c3cn2C2CCCCC2)c1	MCF10A rerep inconclusive, KB-V1 cytotox 16.4µM
CCOc1ccccc1NC(=O)c1sc2nc(C)cc(C)c2c1N	none (no result: MCF10A rerep, SW480 rerep)
CC(=O)c1c(C)[nH]c(C(=O)C(C)Sc2nnc(NC3CC3)s2)c1C (configuration not stated)	MCF10A rerep 18.4µM (no result: KB-V1 cytotox, KB-3-1 cytotox)
COc1ccc2oc(=O)c(-c3nnc(NCc4ccco4)s3)cc2c1	MCF10A rerep 7.3µM, KB-V1 cytotox inconclusive, SW480 rerep 8.9µM, KB-3-1 cytotox inconclusive
COc1cccc(Nc2nnc(SCC(=O)Nc3sccc3C(N)=O)s2)c1	MCF10A rerep inconclusive, KB-3-1 cytotox inconclusive
O=C(Cn1cccc1C(=O)c1ccccc1)NCc1ccc(F)cc1	none
COc1ccc2c(c1)C(CC(C)=O)N(c1ccc(-c3cccs3)cc1)C(c1ccsc1)=C2 (configuration not stated)	KB-3-1 cytotox 10µM (no result: MCF10A rerep, SW480 rerep)
COc1cccc(-n2cc(CN(C)Cc3nc(Cc4cccc(F)c4)no3)cn2)c1	none
COc1cc(/C=C(\C#N)c2ccccn2)cc(OC)c1O	MCF10A rerep inconclusive, KB-V1 cytotox inconclusive, SW480 rerep inconclusive, KB-3-1 cytotox 7.3µM
CC(=O)Nc1ccccc1NS(=O)(=O)c1ccccc1NO	none (no result: MCF10A rerep, KB-V1 cytotox, SW480 rerep, KB-3-1 cytotox)
CCOc1ccc2nc(SCC(=O)Nc3ccc4c(c3)OCO4)sc2c1	KB-V1 cytotox 16.4µM
O=C(Cc1c(F)cccc1Cl)Nc1ccon1	PINK1 expr mod 7.94µM
Cn1c(Cl)c(C(=O)Nc2ccc(Cl)cc2)c2ccccc21	KB-V1 cytotox 21µM, KB-3-1 cytotox 8.2µM
COc1cccc(N2CC(NC(=O)Cc3cccs3)CC2=O)c1 (configuration not stated)	none (no result: MCF10A rerep, KB-V1 cytotox, SW480 rerep, KB-3-1 cytotox)
O=C(c1ccc(F)cc1)C(CN1CCOCC1)c1ccccc1 (configuration not stated)	MCF10A rerep 5.2µM, KB-V1 cytotox inconclusive, SW480 rerep inconclusive, KB-3-1 cytotox inconclusive
O=C(NNS(=O)(=O)c1ccccc1)c1cnn(-c2ccccc2)c1-n1cccc1	KB-V1 cytotox 16.4µM
Cc1ccc(C)c(N2CCN(C(=O)CCc3nc(-c4ccc(Br)cc4)no3)CC2)c1	none
CNC(=S)N1N=C(c2ccc(C)cc2)CC1c1ccc(OC)cc1 (configuration not stated)	MCF10A rerep inconclusive, KB-V1 cytotox inconclusive, KB-3-1 cytotox inconclusive
COc1ccccc1C(c1nnnn1CCc1ccccc1)N1CCCCCC1 (configuration not stated)	MCF10A rerep inconclusive, KB-V1 cytotox 16.4µM, SW480 rerep inconclusive
O=C(COC(=O)c1ccc[n+]([O-])c1)Nc1ccc([N+](=O)[O-])cc1C(F)(F)F	SW480 rerep inconclusive, PINK1 expr mod inconclusive
CNC(=S)N/N=C/c1ccc(-c2ccc(C(=O)O)cc2)o1	MCF10A rerep inconclusive, KB-V1 cytotox 6.51µM, SW480 rerep inconclusive
O=c1nccc(N/N=C/c2ccccc2O)[nH]1	SW480 rerep inconclusive, KB-3-1 cytotox 6.51µM
CCCN1CCc2c(sc(NC(=O)CCS(=O)(=O)c3ccccc3)c2C(N)=O)C1	MCF10A rerep 20.6µM, SW480 rerep 18.4µM (no result: KB-V1 cytotox, KB-3-1 cytotox)
CC(=O)NCCc1csc(-c2ccccc2)n1	MCF10A rerep 6.51µM, SW480 rerep inconclusive (no result: PINK1 expr mod)
COc1cccc(C(c2nnnn2C(C)(C)C)N2CCN(C/C=C/c3ccccc3)CC2)c1OC (configuration not stated)	none (no result: MCF10A rerep, SW480 rerep)
COc1ccc(NC(=O)CC2C(=O)N(c3cccc(OC)c3)C(=O)N2C2CCCCC2)cc1 (configuration not stated)	KB-V1 cytotox 16.4µM
CCc1ccc(OCC(=O)NC(NC(=S)Nc2ccccc2C)C(Cl)(Cl)Cl)cc1 (configuration not stated)	MCF10A rerep 18.4µM, KB-V1 cytotox inconclusive, KB-3-1 cytotox inconclusive
CC1C(=O)Nc2ccccc2N1C(=O)c1ccc(O)cc1 (configuration not stated)	none
CC(=O)N/N=C/c1cc([N+](=O)[O-])ccc1OCCOc1ccccc1	SW480 rerep 21µM
Cn1ncc2c(O/N=C(\N)c3ccc(C(F)(F)F)cc3)ncnc21	MCF10A rerep inconclusive, KB-V1 cytotox inconclusive, SW480 rerep 7.3µM, KB-3-1 cytotox inconclusive
C=Cc1ccc(CSc2nnc(C)n3c2cc2occc23)cc1	none (no result: MCF10A rerep, SW480 rerep)
Cc1ccc2c(c1)c1c(n2CC(O)CN2CCCCCC2)CCCC1 (configuration not stated)	MCF10A rerep inconclusive, SW480 rerep inconclusive
CCCCSc1nnc([C@H](CC(C)C)NC(=O)OC(C)(C)C)o1	none
CCOc1ccc(CCNC(=O)c2cnc3c(-c4ccc(F)cc4)c(C)nn3c2C)cc1OCC	none (no result: MCF10A rerep, SW480 rerep)
O=C(Nc1ccc(-n2cnnn2)cc1)c1cccc(S(=O)(=O)N2CCCC2)c1	none
O=C(NP(=O)(N1CCCC1)N1CCCC1)C1=C(N2CCOCC2)/C(=C/c2cccc([N+](=O)[O-])c2)CC1	none
Clc1cccc(OCCN2CCNCC2)c1	SW480 rerep 18.4µM
COc1cc2[nH]c(=O)n(CCCCCC(=O)NC3CCCC3)c(=O)c2cc1OC	none
CCC(C)NCCOCCOc1ccc(C)cc1Br (configuration not stated)	none
